Laboratory results: the supplement of paper PMC12494721
Where a name gives a salt, the structure may show the parent alone.

The compounds below were run on Clostridium sporogenes DSM 1664 (assay: growth (OD595) fold change vs plate DMSO controls (fold change (ratio)); higher = more growth). Conditions: incubation time: 27 h, anaerobic, 37 °C.
Method in brief: (§1)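 Anaerobic 27 h, 37 °C mGAM 96-well cultures were shaken, then read for absorbance at 595 nm. Values were blank-subtracted and corrected for compound background using 20 µM compound solutions in water. A calibration factor of 5 converted them to OD. Growth is the fold change versus the median of plate DMSO controls. Fold changes above 1.5 were set to NA, and values are the mean of 2 biological replicates.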

First: CCN(CC)C(=O)N1CCN(C)CC1 [Diethylcarbamazine citrate] (20 µM)
Second: N=C(N=C(N)N)N1CCOCC1 [Moroxidine hydrochloride] (20 µM)
The growth of the first is higher: 1.12 for the first, 0.931 for the second.

Going from `CCCCCCCN(CC)CCCC(O)c1ccc(NS(C)(=O)=O)cc1` (stereo unspecified) [Ibutilide fumarate] (20 µM) to `CCN(CCCCOC(=O)c1ccc(OC)c(OC)c1)C(C)Cc1ccc(OC)cc1` (stereo unspecified) [Mebeverine hydrochloride] (20 µM), the growth falls from 1.13 to 0.955.

Going from `O=c1[nH]c(=O)n([C@H]2C[C@H](O)[C@@H](CO)O2)cc1I` [Idoxuridine] (20 µM) to `Cc1cc(C2CCCCC2)n(O)c(=O)c1` [Ciclopirox ethanolamine] (20 µM), the growth rises from 0.856 to 0.962.

`CC[N+](C)(C)Cc1ccccc1Br` [Bretylium tosylate] (20 µM) gave a growth of 1.03.

What follows are compounds tested on Escherichia coli IAI1 in the same assay as above. Conditions: incubation time: 27 h, anaerobic, 37 °C.
Method in brief: as §1

Going from `CC1CC(OC(=O)C(O)c2ccccc2)CC(C)(C)C1` (stereo unspecified) [Cyclandelate] (20 µM) to `CN1[C@@H]2CC[C@H]1C[C@@H](OC(c1ccccc1)c1ccccc1)C2` [Benztropine mesylate] (20 µM), the growth falls from 1.02 to 0.99.

First: COc1ccc(C(=O)CC(=O)c2ccc(C(C)(C)C)cc2)cc1 [Avobenzone] (20 µM)
Second: CCN(CCCCOC(=O)c1ccc(OC)c(OC)c1)C(C)Cc1ccc(OC)cc1 (stereo unspecified) [Mebeverine hydrochloride] (20 µM)
The growth of the first is lower: 0.95 for the first, 1.25 for the second.

First: Cc1nc2ccccc2n1Cc1ccc(Cl)cc1 [Chlormidazole] (20 µM)
Second: CCCc1nc2c(C)cc(-c3nc4ccccc4n3C)cc2n1Cc1ccc(-c2ccccc2C(=O)O)cc1 [Telmisartan] (20 µM)
The growth of the first is lower: 0.947 for the first, 0.99 for the second.

Compared with `Cn1nnnc1SCC1=C(C(=O)O)N2C(=O)[C@@H](NC(=O)[C@H](O)c3ccccc3)[C@H]2SC1` [Cefamandole sodium salt] (20 µM), `Cc1onc(-c2ccccc2)c1C(=O)N[C@@H]1C(=O)N2[C@@H]1SC(C)(C)[C@@H]2C(=O)O` [Oxacillin sodium] (20 µM) is higher in growth: 0.0343 for the first, 0.994 for the second.

Going from `CCN1CCC[C@H]1CNC(=O)c1c(O)c(Cl)cc(Cl)c1OC` [Raclopride] (20 µM) to `O=C(NCc1ncc(C(F)(F)F)cc1Cl)c1c(Cl)cccc1Cl` (20 µM), the growth falls from 1.25 to 0.98.

Compared with `O=c1oc2ccccc2c(O)c1Cc1c(O)c2ccccc2oc1=O` [Dicumarol] (20 µM), `CCc1oc2ccccc2c1C(=O)c1cc(Br)c(O)c(Br)c1` [Benzbromarone] (20 µM) is lower in growth: 0.961 for the first, 0.959 for the second.

Compared with `S=C([S-])NCCNC(=S)[S-].S=C([S-])NCCNC(=S)[S-].[Mn+2].[Zn+2]` (20 µM), `CCCCc1ncc(/C=C(\Cc2cccs2)C(=O)O)n1Cc1ccc(C(=O)O)cc1` [Eprosartan mesylate] (20 µM) is higher in growth: 0.959 for the first, 1.06 for the second.

Compared with `CC(NCCC(c1ccccc1)c1ccccc1)c1ccccc1` (stereo unspecified) [Fendiline hydrochloride] (20 µM), `CN(C)CCC=C1c2ccccc2COc2ccccc21` [Doxepin hydrochloride] (20 µM) is higher in growth: 0.952 for the first, 0.995 for the second.

Compared with `Nc1ccc(S(=O)(=O)Nc2nccs2)cc1` [Sulfathiazole] (20 µM), `COc1cc(C(=O)NS(=O)(=O)c2ccccc2C)ccc1Cc1cn(C)c2ccc(NC(=O)OC3CCCC3)cc12` [Zafirlukast] (20 µM) is lower in growth: 0.979 for the first, 0.946 for the second.

Compared with `CC(=O)/N=c1/sc(S(N)(=O)=O)nn1C` [Methazolamide] (20 µM), `CC(=O)Oc1cccc2c1C(=O)c1c(OC(C)=O)cc(C(=O)O)cc1C2=O` [Diacerein] (20 µM) is lower in growth: 1.07 for the first, 0.994 for the second.

Going from `Oc1ccccc1O` [Catechol] (20 µM) to `COc1ccccc1O` [Guaiacol] (20 µM), the growth falls from 1.01 to 1.

First: COc1nc(N)nc2c1ncn2[C@@H]1O[C@H](CO)[C@@H](O)[C@@H]1O [Nelarabine] (20 µM)
Second: O=c1[nH]c(=O)n([C@H]2C[C@H](O)[C@@H](CO)O2)cc1I [Idoxuridine] (20 µM)
The growth of the first is lower: 0.973 for the first, 1.02 for the second.

First: Nc1nc(=O)[nH]cc1F [Flucytosine] (20 µM)
Second: O=C1CCC(N2C(=O)c3ccccc3C2=O)C(=O)N1 (stereo unspecified) [Thalidomide] (20 µM)
The growth of the first is lower: 0.897 for the first, 0.98 for the second.

First: CC[N+](CC)(CC)CCOc1cccc(OCC[N+](CC)(CC)CC)c1OCC[N+](CC)(CC)CC [Gallamine triethiodide] (20 µM)
Second: CCCOc1cc(N)ccc1C(=O)OCCN(CC)CC [Propoxycaine hydrochloride] (20 µM)
The growth of the first is higher: 1.02 for the first, 1.01 for the second.

First: COc1cc(C)nc(-n2nc(C)cc2OC)n1 [Epirizole] (20 µM)
Second: Cc1cc(C2CCCCC2)n(O)c(=O)c1 [Ciclopirox ethanolamine] (20 µM)
The growth of the first is lower: 0.98 for the first, 1.05 for the second.

First: COc1cccc2c1C(=O)c1c(O)c3c(c(O)c1C2=O)C[C@@](O)(C(=O)CO)C[C@@H]3O[C@H]1C[C@H](N)[C@@H](O)[C@H](C)O1 [Epirubicin hydrochloride] (20 µM)
Second: NC[C@H]1O[C@H](O[C@H]2[C@H](O)[C@@H](O[C@H]3O[C@H](CO)[C@@H](O)[C@H](N)[C@H]3O)[C@H](N)C[C@@H]2N)[C@H](N)C[C@@H]1O [Tobramycin] (20 µM)
The growth of the first is lower: 0.0185 for the first, 0.95 for the second.

Going from `OC[C@H]1O[C@H](O[C@H]2O[C@H](CO)[C@@H](O)[C@H](O)[C@H]2O)[C@H](O)[C@@H](O)[C@@H]1O` [Trehalose] (50 µM) to `C[C@H](CCC(=O)O)[C@H]1CC[C@H]2[C@@H]3CC[C@@H]4C[C@H](O)CC[C@]4(C)[C@H]3CC[C@]12C` [Lithocholic acid] (20 µM), the growth falls from 1.07 to 1.01.

First: CNC(C)CCC=C(C)C (stereo unspecified) [Isometheptene mucate] (20 µM)
Second: CCN(CC)C(=O)N1CCN(C)CC1 [Diethylcarbamazine citrate] (20 µM)
The growth of the first is higher: 0.977 for the first, 0.975 for the second.

First: CCCCCCCN(CC)CCCC(O)c1ccc(NS(C)(=O)=O)cc1 (stereo unspecified) [Ibutilide fumarate] (20 µM)
Second: CC[N+](C)(C)Cc1ccccc1Br [Bretylium tosylate] (20 µM)
The growth of the first is higher: 1.12 for the first, 1.02 for the second.

Work on `N=C(N=C(N)N)N1CCOCC1` [Moroxidine hydrochloride] (20 µM) yielded a growth of 1.05.
